Bioassay records as filed in PubChem.
USP28 inh: human USP28 deubiquitinase inhibition | Q96RU2 | purified USP28, Ub-rhodamine cleavage fluorescence, 30 min | inhibition, % at 25 µM | hit rate 3% among 47,000 | AID 1645857
USP17 block: human USP17-like deubiquitinase inhibition; purified USP17, Ub-rhodamine cleavage fluorescence, 3 h; inhibition, % at 50 µM; hit rate 6.5% among 47,000
USP30 block: inhibitors of human USP30 deubiquitinase; Q70CQ3; purified USP30, Ub-rhodamine cleavage fluorescence; inhibition, % at 25 µM; hit rate 5.3% among 47,000
OTUD3 block: inhibitors of human OTUD3 deubiquitinase | Q5T2D3 | purified OTUD3, Ub-rhodamine fluorescence, 2 h | hit rate 0.7% among 47,000 | inhibition, % at 25 µM
Target sequence (Q5T2D3 whole entry, looked up): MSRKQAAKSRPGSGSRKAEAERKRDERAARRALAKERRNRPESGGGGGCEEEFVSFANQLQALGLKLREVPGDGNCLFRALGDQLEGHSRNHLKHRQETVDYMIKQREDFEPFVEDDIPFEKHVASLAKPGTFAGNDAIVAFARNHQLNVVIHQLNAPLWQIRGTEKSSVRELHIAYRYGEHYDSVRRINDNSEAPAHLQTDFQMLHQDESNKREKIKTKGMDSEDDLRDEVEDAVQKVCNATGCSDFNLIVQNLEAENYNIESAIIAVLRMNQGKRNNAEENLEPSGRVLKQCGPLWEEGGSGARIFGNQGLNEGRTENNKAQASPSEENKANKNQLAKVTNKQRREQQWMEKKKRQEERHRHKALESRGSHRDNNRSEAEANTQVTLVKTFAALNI
Each line names hits and unclear results; the compound was inactive in the other large screens. Compounds with a hit are over-represented: about 11% of the library has one in this group of screens. Rule as the data show it: active = inhibition above about 30%; inactive = the rest.

Cc1ccc(Cl)cc1N1CCN(C(=O)CNS(=O)(=O)c2cccs2)CC1	none
CCc1ccc(NC(=O)N2CC[C@H]3N(C(C)=O)CC[C@@]3(C(=O)N3CCCC3)CC2)cc1	none
Cc1nn(C)cc1CN1CCC2(CC1)Nc1ccccc1C1=NCCN12	none
COc1ccccc1-c1noc(C2CCCN2C(=O)Nc2cccc(C)c2C)n1 (configuration not stated)	USP30 block 49
Cc1nn(CC(=O)c2ccc3c(c2)NC(=O)CO3)c(C)c1[N+](=O)[O-]	USP28 inh 31.6
Cn1c(N)c(C(=O)COc2ccc([N+](=O)[O-])cc2Cl)c(=O)n(C)c1=O	none
C[C@H]1C(=O)N(C)[C@@H]2CCN(C(=O)C3CCCCC3)[C@@H]2C(=O)N1C	USP30 block 33
Cc1n[nH]c(C)c1N1C(=O)c2cccc3c(N4CCOCC4)ccc(c23)C1=O	none
O=C(C1CCCN(S(=O)(=O)N2CCCCC2)C1)N1CCN(c2ccccc2)CC1 (configuration not stated)	none
O=C(Cn1c(=O)n(Cc2ccc3c(c2)OCO3)c(=O)c2ncccc21)NCc1ccco1	USP17 block 49
Cc1n[nH]c(C)c1CC(=O)N1CCCC(c2ccnc(=O)[nH]2)C1 (configuration not stated)	none
Cc1cccc(CNC(=O)c2ccc(-c3nnc(-c4cccc(C)c4)o3)cc2)c1	USP17 block 81.6
COc1ccc(C2c3[nH]c4ccccc4c3C[C@H]3C(=O)N(C4CCCC4)CC(=O)N23)cc1 (some centres not stated)	none
COc1ccc(S(=O)(=O)Nc2ccc(Nc3ccc(-n4cccn4)nn3)cc2)cc1	USP17 block 47.1, USP30 block 61.7
Cc1nccc(C2CCCN(C(=O)c3n[nH]c4c3CCC4)C2)n1 (configuration not stated)	none (no result: USP28 inh, USP30 block)
Cc1cnnn1-c1ccc(C(=O)Nc2ccc(Cl)cc2Cl)cc1	USP28 inh 37, USP17 block 84, USP30 block 81
CC(C)=CCc1ccc2[nH]cc(C3=C(O)C(=O)C(c4c[nH]c5ccccc45)=C(O)C3=O)c2c1	USP17 block 43.5
CNc1cc(C)nc(C2CN(C(=O)c3ccc(C)n(C)c3=O)CCO2)c1 (configuration not stated)	USP30 block 32.4
COc1cccc(NC(=O)Cn2c(COc3ccccc3)nc3ccccc32)c1	USP17 block 62.9
Cc1ccc(CNC(=O)C2CCN(C(=O)c3cc(-c4ccncc4)n[nH]3)CC2)cc1	none
Cc1cc(C)n2ncc(C(=O)NCCc3ccc(Cl)cc3)c2n1	USP28 inh 30
O=C(Cn1c(=O)n(Cc2ccc3c(c2)OCO3)c(=O)c2ncccc21)c1ccc(Cl)cc1	USP30 block 62
COc1cc(OC)cc(C(=O)Nc2ccc3c(c2)Sc2ncccc2C(=O)N3C)c1	none
CCOc1ccc(-n2c(=O)c3sccc3n(CC(=O)Nc3cccc(C)c3)c2=O)cc1	none
COc1ccccc1CC(=O)Nc1nc2ccccc2[nH]1	USP17 block 60.1
O=C(Nc1ccccc1)c1ccc(-c2ccccc2)s1	USP17 block 54.0 (no result: USP28 inh, USP30 block)
Cc1ccc(NC(=O)CNC(=O)c2cc3ccccc3o2)cc1F	none
CC(C)(C)OC(=O)NCc1ccc(C(=O)Nc2ccc(Cl)cn2)cc1	USP30 block 34.2
Cc1cccc(-n2ccc(=O)c(-c3nc(-c4ccc(Cl)c(F)c4)no3)n2)c1	USP30 block 39.1
CNC(=O)C1CN(C(=O)Nc2ccc3c(c2)CCC3)CC12CCOCC2 (configuration not stated)	none
CCOc1ccc(CN(C)C(=O)C(C)c2ccc3cc(OC)ccc3c2)cc1 (configuration not stated)	none
O=C(CSc1nc(-c2ccccc2)c2ccccc2n1)NCc1ccc(C(=O)O)cc1	USP30 block 32
Cn1ccc(-c2nc3ccccc3[nH]2)n1	none
COc1ccc(-c2noc([C@@H]3C[C@H](NC(=O)Nc4cccc(C#N)c4)CN3C)n2)cc1	USP30 block 37
O=C(c1csc2c1CCCC2)N1CCN(C(c2ccccc2)c2ccccc2)CC1	USP30 block 31
COc1cccc(NC(=O)Cn2c(C(F)(F)F)nc3ccccc32)c1	none (no result: USP28 inh, USP30 block)
Cc1ccc2[nH]c(=O)c(CN(CC3COCCO3)C(=O)Nc3ccccc3Cl)cc2c1 (configuration not stated)	none (no result: USP17 block)
CCOC(=O)c1ccc2[nH]c(C)c(CN3CCCCC3)c(=O)c2c1	none
Cn1c(C(=O)NCCc2c[nH]c3ccccc23)cc2sccc21	USP28 inh 39
O=C(Cn1cc(-c2ccccc2)c2ncn(C3CC3)c(=O)c21)Nc1ccccc1	none
COCCn1c(SCC(=O)c2ccc(F)cc2)nc2ccccc21	USP17 block 36
Cc1cc(C)c2cc(CN(C(=O)Nc3ccc(Cl)cc3)C3CCCC3)c(=O)[nH]c2c1	USP30 block 35.8
CC(=O)c1sc(NCc2ccc(C)cc2)nc1C	USP28 inh 49.6
Cc1cccc(NC(=O)c2ccc(C)c(C)c2)c1	USP28 inh 34
Cc1cc(C(=O)N2CCOCC2)c(C)n1-c1ccc(O)cc1	USP17 block 86.0
Cc1cc2c(cc1C)NC(CC(=O)Nc1ccc(O)cc1)C(=O)N2 (configuration not stated)	USP17 block 63.7
CC(C)N(C(=O)COC(=O)c1ccc2c(c1)OCO2)c1ccccc1	none
O=C(c1cc(S(=O)(=O)Nc2ccc(Cl)cc2)ccc1Cl)N1CCCc2ccccc21	none
CCOC(=O)C1CCN(c2nnc(-c3nc(C4CC4)no3)c3ccccc23)CC1	none
Cc1ccc(NC(=O)N(C)CCc2ccccn2)cc1Cl	none
Cc1ccccc1-c1nnc(-c2ccc(C(=O)NCc3ccccc3F)cc2)o1	USP17 block 36, USP30 block 66
Cc1cccc(-c2nnc(SCC(=O)Nc3ccc4[nH]c(=O)[nH]c4c3)n2C)c1	none
CCOC(=O)c1cc(NC(=O)c2cccnc2)ccc1N1CCOCC1	none
CCC(=O)Nc1nc2cc(NC(=O)Nc3cccc(C)c3)ccc2s1	USP30 block 38
Cc1nnc(NCCO)c2c1nnn2Cc1ccccc1Cl	none
Cc1c(C(=O)NCc2ccccc2Br)cc(-c2ccccc2)n1C	USP30 block 31.8
COc1ccccc1CNC(=O)c1oc(=O)c2ccccc2c1-c1ccc(C)cc1	USP30 block 40
CCC(NC(=O)c1ccc2c(c1)OCO2)c1ccccc1 (configuration not stated)	none
COc1cccc(-c2cc(C(=O)N3CCC4(CC3)OCCO4)[nH]n2)c1	none
Cc1ccc(-n2cc(C(=O)N3CCN(c4ccccc4)CC3)nn2)cc1	USP17 block 40, USP30 block 44
Cc1cc(C(F)(F)F)n2nc(C3CCN(C(=O)c4cnn(C)c4C)C3)cc2n1 (configuration not stated)	USP17 block 50.2
Cc1cccc(NC(=O)CSCC(=O)Nc2cccc3ccccc23)c1	none
COc1cccc(C(=O)Oc2ccc3c(C)c(C)c(=O)oc3c2)c1	USP17 block 49
CCOC(=O)c1ccc(NC(=O)CSc2nnc(CNC(=O)c3cccs3)o2)cc1	USP17 block 50
Oc1ccc(-c2nc3c4cnn(-c5ccc(Cl)cc5)c4ncn3n2)cc1	USP17 block 32.3 (no result: USP28 inh, USP30 block)
CCc1ccc(Nc2nc(N)nc(CN3CCC(C(N)=O)CC3)n2)cc1	none
